# Reference: PubChem BioAssay (EPA / NIEHS)
# Activity calls are given as the source filed them. How the source made its calls: active means hit-call score of the fitted dose curve at least 0.9, where 1 is the maximum; inactive means score below 0.9.
# Target: Cellular tumor antigen p53 (Homo sapiens) (UniProt P04637)
# Test: ATG_p53_CIS: Attagene CIS-FACTORIAL HepG2 Assay for human p53 Transcription Factor (AID 2282994)
# Settings: HepG2 p53 cis-element reporter, Attagene mRNA; actives raise or lower the signal
# Procedure, shortened: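 HepG2, transient MRTU transfection (cis promoter elements, endogenous TFs); 24 h dosing; RNA isolation, RT-PCR, 6-FAM primer extension, HpaI digest, CE fluorescence; bidirectional fit vs DMSO.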
# Chain of Cellular tumor antigen p53 (Homo sapiens) (P04637 whole entry, looked up): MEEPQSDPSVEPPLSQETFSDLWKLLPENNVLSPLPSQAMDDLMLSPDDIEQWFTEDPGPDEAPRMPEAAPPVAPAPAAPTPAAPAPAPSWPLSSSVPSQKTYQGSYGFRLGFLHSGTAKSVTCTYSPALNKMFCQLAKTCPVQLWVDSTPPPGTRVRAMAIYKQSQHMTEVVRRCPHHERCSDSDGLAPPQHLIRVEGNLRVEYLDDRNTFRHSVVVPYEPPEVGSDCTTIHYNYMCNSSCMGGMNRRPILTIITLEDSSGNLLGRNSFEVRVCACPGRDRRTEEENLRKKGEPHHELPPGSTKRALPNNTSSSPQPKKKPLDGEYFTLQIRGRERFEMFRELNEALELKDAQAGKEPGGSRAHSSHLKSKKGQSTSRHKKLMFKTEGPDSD
SMILES,outcome,AC50
CN(C)[C@@H]1C(=O)C(C(N)=O)=C(O)[C@@]2(O)C(=O)C3=C(O)c4c(O)ccc(Cl)c4[C@@](C)(O)[C@H]3C[C@@H]12,inactive,–
Nc1ccc(-c2ccccc2)cc1,inactive,–
CCN(N=O)C(N)=O,inactive,–
O=CCCl,inactive,–
CCCCCCCCCCBr,inactive,–
C=C(C)[C@@H]1CC=C(C=O)CC1,inactive,–
BrCC(Br)c1ccccc1 (centres undefined),inactive,–
Cc1cc(Cl)ccc1O,inactive,–
BrCCCCBr,inactive,–
Brc1c(Br)c(Br)c(Oc2c(Br)c(Br)c(Br)c(Br)c2Br)c(Br)c1Br,inactive,–
CC(C)(c1ccc(O)c(-c2ccccc2)c1)c1ccc(O)c(-c2ccccc2)c1,inactive,–
CN(N=O)C(N)=O,inactive,–
CCNc1nc(NCC)nc(SC)n1,inactive,–
Brc1ccc(Oc2c(Br)cc(Br)cc2Br)c(Br)c1,inactive,–
Clc1cnc(Oc2ccc(Oc3ncc(Cl)cc3Cl)cc2)c(Cl)c1,inactive,–
CCCCCCCCBr,inactive,–
Cc1cc(Cl)ccc1OCCCC(=O)O,inactive,–
CCCCC(CC)C(=O)Cl (centres undefined),inactive,–
CCCCCCCCCCCCBr,inactive,–
Nc1nc(=S)[nH][nH]1,inactive,–

SMILES,outcome,AC50
N#Cc1ccccc1N,inactive,–
O=[N+]([O-])c1cc([As](=O)(O)O)ccc1O,inactive,–
N#Cc1ccccc1Cl,inactive,–
CCOP(=S)(OCC)O/N=C(\C#N)c1ccccc1,inactive,–
c1csc(-c2ccc(-c3cccs3)s2)c1,inactive,–
OC(c1ccc(Cl)cc1)(c1ccc(Cl)cc1)c1cccnc1,inactive,–
CC(C)C(C)(N)C#N (centres undefined),inactive,–
CC(C)CC(C)(c1ccc(O)cc1)c1ccc(O)cc1,–,11.1 µM (active)
OCC(c1ccc(Cl)cc1)c1ccc(Cl)cc1,inactive,–
FC(F)OCC(F)(F)C(F)(F)F,inactive,–
CC(=O)CN(CC(C)=O)N=O,inactive,–
CCC[CH2][Sn]([CH2]CCC)([CH2]CCC)[CH2]CCC,–,18.5 µM (active)
Cc1cc(-c2cc(C)c(N)c(C)c2)cc(C)c1N,–,80.2 µM (active)
CC(=O)C(F)(F)C(F)(F)F,inactive,–
Cc1ccc(CCl)cc1,inactive,–
CC(F)(F)CC(F)(F)F,inactive,–
COC(F)(C(F)(F)C(F)(F)F)C(F)(C(F)(F)F)C(F)(F)F (centres undefined),inactive,–
c1ccc2c(c1)Oc1ccccc1O2,inactive,–
COC(=O)Nc1cccc(OC(=O)Nc2cccc(C)c2)c1,inactive,–
